# The panel holds about 83,000 compounds, 20% with a hit somewhere; the sample as a whole holds those more often.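 A percent growth of 40 corresponds to 60% growth inhibition; 0 means no net growth; -100 means all cells died. Active threshold: below 10.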 Unmarked numbers belong to inactive results. Active and inactive are the calls of the source.
# Columns and labels:
# Assay in all cases: NCI-60 one-dose screen, 48 h (100 = growth as untreated, 0 = no growth, -100 = all killed)
# Conditions in all cases: 10 µM unless noted
# SK-MEL-2 melanoma = tested on: SK-MEL-2 melanoma
# EKVX NSCLC = tested on: EKVX NSCLC
# SN12C renal = tested on: SN12C renal
# UO-31 renal = tested on: UO-31 renal
# TK-10 renal = tested on: TK-10 renal
# ACHN renal = tested on: ACHN renal
# CAKI-1 renal = tested on: CAKI-1 renal
# A498 renal = tested on: A498 renal
# CCRF-CEM leukemia = tested on: CCRF-CEM leukemia
# MOLT-4 leukemia = tested on: MOLT-4 leukemia
Structure (SMILES),growth (SK-MEL-2 melanoma),growth (EKVX NSCLC),growth (SN12C renal),growth (UO-31 renal),growth (TK-10 renal),growth (ACHN renal),growth (CAKI-1 renal),growth (A498 renal),growth (CCRF-CEM leukemia),growth (MOLT-4 leukemia)
CN[C@]12CC3(C=CC(=O)C=C3)O[C@@]1(Cc1ccc(OC)cc1)N(C)C(=O)N2,70.7%,96%,4.44% (active),48.7%,24.1%,-86.3% (active),16%,97%,6.3% (active),28%
CC1(C)CC[C@]2(c3nnc(-c4ccncc4)o3)CC[C@H]3C(=CC[C@H]4[C@@]3(C)CC[C@H]3C(C)(C)C(=O)CC[C@]43C)[C@@H]2C1,97%,80.1%,75.2%,51%,97.5%,71.3%,58.1%,31.6%,52.5%,38.7%
O=C(CCc1nnc(Cn2cnc3nc[nH]c3c2=O)o1)c1nc2ncccc2[nH]1,103%,102%,95.1%,80.8%,96.9%,105%,92.2%,94.8%,90.5%,103%
CCOc1nc(-c2ccccc2)cc2c(O)c(C(=O)NN)[nH]c(=O)c12,83.7%,108%,109%,88.6%,120%,107%,109%,115%,103%,113%
CCCCCCCCCCCCCCCCCCOc1ccccc1CC(=O)NCC[N+]1(C)CCCC1,62.4%,92%,29.8%,85.1%,25.9%,95.8%,74%,71.5%,18.8%,14%
CCCCC[C@@H]1Cc2cc(O)c(C(=O)O)c3c2[C@H](C[C@]2(OC[C@@H](CC(=O)[C@@](C)(CC)C(=O)OC)[C@@H]2C)O3)O1,101%,113%,92.4%,99.6%,109%,97.5%,99.9%,122%,116%,90.2%
Cc1noc(C)c1C(=O)OCc1coc2ccccc2c1=O,81.4%,86.9%,65.4%,48.7%,71.4%,78.3%,45.3%,104%,24.2%,62.8%
COc1ccc(-c2cc(-c3ccc(Cl)cc3)c(C#N)c(=O)n2CCCCC(=O)Nc2ccccc2N)cc1,79.7%,47.3%,42.3%,33.4%,102%,51.6%,1.45% (active),20.9%,42.5%,47.8%
CC(C)=CCC[C@](C)(O)[C@H]1CC[C@]2(C)[C@@H]1CC[C@@H]1[C@@]3(C)Cc4nccnc4C(C)(C)[C@@H]3CC[C@]12C,82.7%,70.6%,72.3%,79.9%,94.9%,85%,70.2%,91.4%,68.4%,66.7%
N#CC1=C(N)Oc2c(sc3c(F)cccc23)C1c1ccc(F)cc1 (stereo not given),-4.03% (active),47.3%,42.4%,41.9%,35.8%,46.6%,29.1%,23.2%,19.8%,18.4%
O=C(Nn1c2c(sc1=NCc1ccccc1)C(=O)c1ccccc1C2=O)c1cc2ccc1CCc1ccc(cc1)CC2,77.3%,88.4%,61.8%,38.2%,124%,42%,43.4%,86.7%,40.8%,21%
COc1cc(/C=C\c2cc(/C=C\c3ccc(O)c(OC)c3)n(C(=O)COc3ccc(Cl)cc3Cl)n2)ccc1O,-4.36% (active),38.4%,8.09% (active),8.72% (active),20.5%,18.7%,14.8%,17.6%,4.35% (active),-0.332% (active)
CNC(=O)c1c(NC(=O)c2ccc(C(F)(F)F)cc2)sc2c1CCC(=O)C2,-12.1% (active),9.76% (active),5.31% (active),-94.3% (active),34.2%,-20.3% (active),-32.9% (active),-12.5% (active),-5.31% (active),2.28% (active)
CC(C)(C)n1cc(-c2ccnc(NCCCNS(=O)(=O)c3ccc(F)cc3)c2)c(-c2cccc(F)c2)n1,88.4%,57.3%,66.5%,50.3%,97.7%,61.4%,53.6%,70.2%,49.1%,41.7%
Cc1ccc(-c2cc(-c3ccc(Cl)cc3)nc(NC(=O)c3cccnc3)n2)cc1,109%,102%,103%,79%,115%,103%,94.2%,111%,106%,93.2%
COC(=O)CNC(=O)[C@H](Cc1ccccc1)NCc1ccncc1,95.3%,99.5%,99.3%,91.2%,88.5%,107%,99.1%,88.3%,86%,105%
CCCCC(=O)Nc1ncc(Cc2ccc(Cl)cc2)s1,90.4%,72.2%,74.6%,58.2%,84.8%,81.8%,42.3%,70.6%,76.4%,66.2%
CCNc1nc(-c2ccc(Cl)c(OC)c2)c(-c2ccnc(NCCCNS(=O)(=O)c3ccc(Cl)cc3)n2)s1,-27.1% (active),75.4%,66.5%,64.9%,43.7%,74.1%,59%,66.8%,31.6%,22.2%
O=C(Cn1c2c(c3ccccc31)CCCC2)Nc1ccc(-c2nc3ccccc3s2)cc1,98.6%,108%,103%,92.6%,98.9%,112%,100%,94%,93.2%,98.8%
CC(C)(C)n1cc(-c2ccnc(NCCNS(=O)(=O)c3cccc4ccccc34)c2)c(-c2cccc(F)c2)n1,-35.3% (active),8.04% (active),-88.4% (active),-38.2% (active),-80% (active),-58.5% (active),-54.7% (active),-73.1% (active),11%,-15.5% (active)
CCCCCCC1(C)NCCO1 (stereo not given),109%,112%,103%,83.7%,111%,103%,92.9%,96.1%,90.2%,104%
CS(=O)(=O)c1cccc(-c2c(-c3cccc(OS(N)(=O)=O)c3)nc3sccn23)c1,117%,95.3%,102%,75.5%,108%,99.2%,81.2%,100%,107%,105%
Cc1cccnc1NC(=S)Nc1ncccc1C,103%,95.6%,98.4%,108%,90.1%,109%,70.7%,115%,91.4%,60.3%
C[C@]12CC[C@@H]3c4ccc(O)c([N+](=O)[O-])c4CC[C@H]3[C@@H]1CCC2=O,107%,58.5%,101%,81.5%,89%,94.1%,72.7%,141%,110%,80.4%
Cc1ccc(Sc2nnc(/N=C3\C(=O)Nc4ccccc43)s2)cc1,105%,102%,97.5%,90.5%,104%,96.6%,85.6%,93.6%,93.4%,100%
Cn1c(-c2ccc(Br)cc2)c(O)c(=O)c2c(F)cccc21,87.1%,56%,68.8%,26.3%,42.4%,37%,47.9%,62.3%,94.1%,99%
COC(=O)[C@]1(C)CCC[C@]2(C)[C@H]3C[C@H]4C(C(C)C)=C[C@]3(CC[C@H]21)[C@H]1[C@@H]4[C@@H](OCCC#N)CC[C@@H]1OCCC#N,28.8%,29.9%,2.29% (active),32.6%,46.2%,39.2%,51.8%,66.8%,19.1%,4.3% (active)

# Source: PubChem BioAssay (NCI)
